Bioassay records: PubChem, National Center for Advancing Translational Sciences (NCATS)
HT1080NT lethal: kills 2HG-producing HT-1080-NT fibrosarcoma cells | HT-1080-NT fibrosarcoma viability, CellTiter-Glo ATP luminescence, 48 h | 360,000 tested, 1.6% active | Potency, µM (highest dose often 46.1 µM), for the others: at the top dose activity, negative = less viability, hits mostly cytotoxic;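 further: NT is the 2HG producing partner of a matched IDH1 knockdown line; potency means the concentration at half of the fitted maximal effect; 0% = DMSO-treated cells and -100% = media-only wells without cells; nearly all actives have a fitted effect of over 55% in size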
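HT-1080-NT fibrosarcoma cells (2HG-overproducing), 750 cells/well in RPMI with 5% FBS, dosed after 2 h and incubated 48 h at 37C. CellTiter-Glo luminescence normalized to DMSO and no-cell wells; concentration-response curves fitted and classed.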
TDP1 cell noCPT: qHTS for Inhibitors of human tyrosyl-DNA phosphodiesterase 1 (TDP1): qHTS in cells in absence of CPT; DT40 Tdp1-/- hTDP1 cells, no CPT, ATP luminescence, 48 h; Potency, µM (top dose mostly 46.2 µM), inactives show at the top dose activity change, negative = growth inhibition, hits mostly inhibitors; 420,000 tested, 15% active; further: potency means the concentration at half of the fitted maximal effect; nearly all actives have a fitted effect of over 55% in size
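No-CPT arm: Tdp1-/-;hTDP1 DT40 cells (400/well) plus compounds, incubated ≥48 hr at 37 °C. Readout CellTiter-Glo luminescence.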
uPA surface inh: blocks generation of uPA at the cell surface. 330,000 tested, 0.31% active. cell surface uPA generation assay, qHTS. Potency, µM (highest dose often 38.3 µM), for inactives: top-dose activity change, negative = inhibition, hits mostly inhibitors. AID 540303; active means well fitted inhibition curve with a large enough effect; inconclusive means small, poorly fitted or top-dose-only effect; inactive means no such curve, though single readings can be large or run the other way; tested in mouse RAW 264.7 cells; further: potency means the concentration at half of the fitted maximal effect; nearly all actives have a fitted effect of over 55% in size
IL1B secr inh: blocks inflammasome-driven IL-1 beta release. THP-1 LPS/ATP IL-1B secretion, AlphaLISA, 16 h; active compounds read low. activity change, % at 57.5 µM. 360,000 tested, 4.7% active; in the data active means activity change below about -50%; inconclusive means mostly about -30% to -49%
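THP-1 cells pretreated 1 hr with compounds (up to 57.5 uM final), then stimulated with LPS (250 ng/mL final) plus ATP (1.25 mM final); secreted IL-1B measured by AlphaLISA after 16 hr, decreased signal indicating inhibition.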
TDP1 cell CPT: DT40-hTDP1 cell growth loss with CPT. Potency, µM (top dose mostly 46.2 µM), without a hit: at the highest dose activity change, negative = growth inhibition, most hits filed as inhibitors. chicken DT40 Tdp1-/-;hTDP1 cells + 20 nM CPT, ATP luminescence, 48 h. 420,000 tested, 12% active; further: potency means the concentration at half of the fitted maximal effect; nearly all actives have a fitted effect of over 55% in size
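Cell growth measured by CellTiter-Glo luminescence after a minimum 48 h, 37 C compound exposure with 20 nM CPT in Tdp1-knockout DT40 cells stably expressing hTDP1, seeded 400/well; qHTS titration format.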
HT1080 IDH1KD tx: toxicity to HT-1080 IDH1 knockdown cells (counter line); Potency, µM (highest dose often 46.1 µM), for the others: top-dose activity, negative = toxicity, hits mostly cytotoxic; AID 686971; HT-1080 IDH1 knockdown viability, ATP luminescence, 48 h; 360,000 tested, 2% active;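 further: potency means the concentration at half of the fitted maximal effect; 0% = DMSO wells and -100% = cell-free medium wells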
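Knockdown cells (IDH1KD HT-1080) received compounds 2 h after plating at 750 cells/well and were kept 48 h at 37 °C in 5% FBS RPMI. A CellTiter-Glo luminescence read gave % activity for curve fitting.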
Active calls of the source: *; ? = inconclusive; . = no result shown. Sampled rows, rich in hits. Any-hit rate of the full collection: about 19%. Unless noted, the call rests on the fitted dose curve; in most records, active means well fitted curve in the direction sought with a large enough effect; inconclusive means small, poorly fitted or top-dose-only effect, or another doubt; inactive means no such curve, though single readings can be large; an effect the other way counts as inactive or inconclusive. Unless noted, on the % scale 0 is the no-effect control and ±100 the full control effect.

SMILES	HT1080NT lethal	TDP1 cell noCPT	uPA surface inh	IL1B secr inh	TDP1 cell CPT	HT1080 IDH1KD tx
CC[C@@]1(C(=O)OC)N[C@H](CN(C)C(=O)NC(C)C)[C@@H]2C(=O)N(C)C(=O)[C@@H]21	6%	-2%	3%	37	1%	6%
COc1ccc(S(=O)(=O)N2CCN(C(=O)CCSc3ccccc3)CC2)cc1	-3%	?	-13%	-4	12µM*	-8%
C=CCOc1cccc(C(=O)N2CCCC(CCC(=O)NCc3ccccc3F)C2)c1 (stereo not drawn)	-4%	?	5%	-4	?	-10%
Cc1ccc(CNC(=O)CCS(=O)(=O)c2cc3c4c(c2)CCN4C(=O)CC3)cc1	.	3%	.	.	-13%	.
CCSc1nc2cc(S(=O)(=O)N3CCOCC3)ccc2o1	0%	?	-5%	6	?	-2%
O=C(O)CC1c2ccccc2CCN1S(=O)(=O)c1ccc(F)cc1 (stereo not drawn)	9%	-19%	1%	18	6%	13%
COc1ccc2c(Cl)c(C(=O)NCCCn3ccnc3)sc2c1Cl	-8%	?	7%	-10	?	-25%
COc1cc(C(=O)NCc2ccc3c(c2)OCO3)c([N+](=O)[O-])cc1OC	8%	-14%	16%	8	-5%	5%
CCOc1ccccc1N(CC(=O)NC1CCCC1)S(=O)(=O)c1ccc(C)cc1	-13%	21µM*	1%	0	?	0%
O=C(CSc1n[nH]c(-c2ccc(F)cc2)n1)N1CCN(c2ccc(F)cc2)CC1	.	23µM*	.	.	16µM*	.
O=C(c1ccccc1F)N1CCN(C(=O)C2CC2)CC1	15%	-6%	2%	-8	2%	23%
O=C(COc1ccccc1-c1ccccc1)NN=C1CCCC1	?	?	10µM*	57	-6%	?
CN1CC=C2C(C#N)=C(N)C(C#N)(C#N)[C@H](c3cccc(Cl)c3)C2C1 (stereo partly drawn)	-7%	23µM*	0%	-3	?	-13%
COc1ccc(CN2CCC2(C)C(=O)Nc2ccc(OC)c(OC)c2)cc1 (stereo not drawn)	-1%	?	.	-10	?	5%
NCCCC(O)(P(=O)(O)O)P(=O)(O)O	.	-12%	.	.	-24%	.
COc1ccc(Cc2c3cc(OC)c(OC)cc3cc[n+]2C)cc1OC	3%	-12%	-17%	2	-18%	-3%
C[C@@H](NC(=O)c1nc[nH]c1C(=O)NCc1ccccc1)c1ccccc1	-6%	?	-7%	-13	?	0%
O=C(N/N=C/c1ccncc1)c1ccc(OCc2ccccc2)cc1	0%	0%	-10%	-16	-25%	-13%
c1ccc2c(c1)sc[n+]2CCC1CCCCC1	.	2.5µM*	.	.	5µM*	.
CCCn1c(C)cc(/C=C(\C#N)C(=O)OCC(=O)NC(=O)NCC)c1C	-4%	-27%	4%	-16	-12%	-1%
Cc1cc(N2CCCCC2)nc2ccc(NC(=O)/C=C/c3ccccc3OC(C)C)cc12	.	10µM*	.	.	7.3µM*	.
O=C(NC1CCCCC1)C(c1ccc2ncccc2c1)N(Cc1ccc2c(c1)OCO2)C(=O)c1cccs1 (stereo not drawn)	?	?	-6%	-69*	18µM*	?
Cc1nnsc1NC(=O)OCc1ccc(C(C)(C)C)cc1	-23%	8.2µM*	-6%	-4	15µM*	-29%
Cc1nn(C)c(Cl)c1NC(=O)OCc1ccc(F)cc1	-11%	16µM*	0%	9	?	-17%
CC(=O)Nc1c(I)cc(I)c(C(=O)O)c1I	.	-11%	.	.	-15%	.
Cc1ccc(NC(=O)CCNC(=O)N2CC(=O)Nc3ccccc32)cc1Cl	1%	1%	.	27	-21%	3%
